This note sets out measurements from PMC11006913.

Common to all, as to assay: PBM; 200 nM protein, PBS
Holding throughout (details): dsDNA, one strand shown

Experiment [1] concerns the target HOXC9 (Homo sapiens, UniProt P31274 178-260, K195R).
Experiment [2] has as its target HOXC9 (Homo sapiens, UniProt P31274 178-260).
The target of experiment [3] is HOXC9 (Homo sapiens, UniProt P31274 178-260, R193K).
Experiment [4] addresses HOXD13 (Homo sapiens, UniProt P35453 263-343, T313R).
The target of experiment [5] is HOXD13 (Homo sapiens, UniProt P35453 263-343).
In experiment [6] the target is HOXD13 (Homo sapiens, UniProt P35453 263-343, T313A).
For experiment [7], the target named is HOXC9 (Homo sapiens, UniProt P31274 178-260, R222W).
The target of experiment [8] is MSX2 (Homo sapiens, UniProt P35548 130-214, R199I).
Experiment [9] has as its target MSX2 (Homo sapiens, UniProt P35548 130-214).
The target in experiment [10] is MSX2 (Homo sapiens, UniProt P35548 130-214, F161Y).
The target of experiment [11] is HOXB6 (Homo sapiens, UniProt P17509 132-218, K202E).
For experiment [12], the target named is HOXB6 (Homo sapiens, UniProt P17509 132-218).
Experiment [13] addresses HOXA2 (Homo sapiens, UniProt O43364 129-215, R185T).
The target in experiment [14] is HOXA2 (Homo sapiens, UniProt O43364 129-215, R185K).
The target of experiment [15] is HOXA2 (Homo sapiens, UniProt O43364 129-215, Y150S).
Experiment [16] concerns the target HOXA2 (Homo sapiens, UniProt O43364 129-215).
The target of a further experiment is PITX2 (Homo sapiens, UniProt Q99697 72-157).

HOXC9 (Homo sapiens, UniProt P31274 178-260, K195R), sequence (P31274 178-260 K195R): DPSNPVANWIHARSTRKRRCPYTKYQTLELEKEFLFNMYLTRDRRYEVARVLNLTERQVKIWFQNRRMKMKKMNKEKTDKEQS
HOXD13 (Homo sapiens, UniProt P35453 263-343, T313R), sequence (P35453 263-343 T313R): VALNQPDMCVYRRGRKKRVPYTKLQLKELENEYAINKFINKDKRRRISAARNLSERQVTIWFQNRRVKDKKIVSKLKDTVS
HOXD13 (Homo sapiens, UniProt P35453 263-343, T313A), sequence (P35453 263-343 T313A): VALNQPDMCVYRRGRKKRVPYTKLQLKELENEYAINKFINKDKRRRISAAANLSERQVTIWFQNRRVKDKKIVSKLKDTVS
HOXD13 (Homo sapiens, UniProt P35453 263-343), sequence (P35453 263-343): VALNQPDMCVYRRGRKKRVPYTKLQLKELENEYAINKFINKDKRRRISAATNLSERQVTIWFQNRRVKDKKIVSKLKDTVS
HOXC9 (Homo sapiens, UniProt P31274 178-260, R222W), sequence (P31274 178-260 R222W): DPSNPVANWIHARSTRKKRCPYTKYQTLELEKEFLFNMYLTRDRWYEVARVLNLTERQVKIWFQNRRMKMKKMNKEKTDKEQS
HOXC9 (Homo sapiens, UniProt P31274 178-260), sequence (P31274 178-260): as the sequence (P31274 178-260 R222W) above, with W45R counted along it
HOXC9 (Homo sapiens, UniProt P31274 178-260, R193K), sequence (P31274 178-260 R193K): as the sequence (P31274 178-260 R222W) above, with R16K, W45R counted along it
HOXA2 (Homo sapiens, UniProt O43364 129-215, R185T), sequence (O43364 129-215 R185T): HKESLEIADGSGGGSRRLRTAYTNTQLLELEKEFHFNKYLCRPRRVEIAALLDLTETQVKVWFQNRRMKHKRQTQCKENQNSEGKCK
MSX2 (Homo sapiens, UniProt P35548 130-214, F161Y), sequence (P35548 130-214 F161Y): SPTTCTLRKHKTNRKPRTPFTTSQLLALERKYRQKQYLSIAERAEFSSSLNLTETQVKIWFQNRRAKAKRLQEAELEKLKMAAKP
HOXA2 (Homo sapiens, UniProt O43364 129-215), sequence (O43364 129-215): as the sequence (O43364 129-215 R185T) above, with T57R counted along it
MSX2 (Homo sapiens, UniProt P35548 130-214, R199I), sequence (P35548 130-214 R199I): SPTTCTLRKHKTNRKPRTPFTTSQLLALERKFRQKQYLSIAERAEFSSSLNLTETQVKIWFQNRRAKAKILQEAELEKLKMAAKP
MSX2 (Homo sapiens, UniProt P35548 130-214), sequence (P35548 130-214): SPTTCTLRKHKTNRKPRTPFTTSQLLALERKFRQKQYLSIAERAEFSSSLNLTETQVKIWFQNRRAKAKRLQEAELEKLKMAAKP
HOXA2 (Homo sapiens, UniProt O43364 129-215, Y150S), sequence (O43364 129-215 Y150S): as the sequence (O43364 129-215 R185T) above, with Y22S, T57R counted along it
HOXB6 (Homo sapiens, UniProt P17509 132-218), sequence (P17509 132-218): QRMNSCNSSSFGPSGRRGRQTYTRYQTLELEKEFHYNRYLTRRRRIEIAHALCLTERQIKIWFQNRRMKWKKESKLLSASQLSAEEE
HOXA2 (Homo sapiens, UniProt O43364 129-215, R185K), sequence (O43364 129-215 R185K): as the sequence (O43364 129-215 R185T) above, with T57K counted along it
HOXB6 (Homo sapiens, UniProt P17509 132-218, K202E), sequence (P17509 132-218 K202E): as the sequence (P17509 132-218) above, with K71E counted along it

ATCTACTA: the binding signal with HOXC9 [1] is 11 upbm affinity estimate (log intensity, higher = more binding, comparable within an allelic series); in the experiment with HOXC9 [2], 10.7 upbm affinity estimate (log intensity, higher = more binding, comparable within an allelic series); with HOXC9 [3] it was 10.8 upbm affinity estimate (log intensity, higher = more binding, comparable within an allelic series).
With CTGCCTCC, the binding signal with HOXC9 [1] is 9.62 upbm affinity estimate (log intensity, higher = more binding, comparable within an allelic series); with HOXC9 [2], 9.69 upbm affinity estimate (log intensity, higher = more binding, comparable within an allelic series); with HOXD13 [4], 9.53 upbm affinity estimate (log intensity, higher = more binding, comparable within an allelic series); with HOXC9 [3], 9.67 upbm affinity estimate (log intensity, higher = more binding, comparable within an allelic series); with HOXD13 [5] it was 9.62 upbm affinity estimate (log intensity, higher = more binding, comparable within an allelic series); with HOXD13 [6] it was 9.56 upbm affinity estimate (log intensity, higher = more binding, comparable within an allelic series). Further, the binding signal with HOXC9 [7] is 9.6 upbm affinity estimate (log intensity, higher = more binding, comparable within an allelic series).
Regarding AGTATTAT, the binding signal in the experiment with HOXC9 [1] was 11.6 upbm affinity estimate (log intensity, higher = more binding, comparable within an allelic series); with HOXC9 [2] it was 11.6 upbm affinity estimate (log intensity, higher = more binding, comparable within an allelic series); in the experiment with HOXC9 [3] it was 11.6 upbm affinity estimate (log intensity, higher = more binding, comparable within an allelic series).
TAAAGTGA: the binding signal was 11.3 upbm affinity estimate (log intensity, higher = more binding, comparable within an allelic series) with HOXC9 [1]; 11.4 upbm affinity estimate (log intensity, higher = more binding, comparable within an allelic series) with HOXC9 [2]; 11.4 upbm affinity estimate (log intensity, higher = more binding, comparable within an allelic series) with HOXC9 [3].
For the sequence CTCCACGC, the binding signal in the experiment with HOXC9 [1] was 9.69 upbm affinity estimate (log intensity, higher = more binding, comparable within an allelic series); with HOXC9 [2], 9.61 upbm affinity estimate (log intensity, higher = more binding, comparable within an allelic series); in the experiment with MSX2 [8], 9.56 upbm affinity estimate (log intensity, higher = more binding, comparable within an allelic series); in the experiment with HOXC9 [3], 9.6 upbm affinity estimate (log intensity, higher = more binding, comparable within an allelic series); with MSX2 [9] it was 9.47 upbm affinity estimate (log intensity, higher = more binding, comparable within an allelic series); with HOXC9 [7], 9.78 upbm affinity estimate (log intensity, higher = more binding, comparable within an allelic series). Besides, the binding signal in the experiment with MSX2 [10] is 9.61 upbm affinity estimate (log intensity, higher = more binding, comparable within an allelic series).
Turning to CCCCCCAC, the binding signal is 9.36 upbm affinity estimate (log intensity, higher = more binding, comparable within an allelic series) with HOXC9 [1]; 8.84 upbm affinity estimate (log intensity, higher = more binding, comparable within an allelic series) with HOXB6 [11]; 9.41 upbm affinity estimate (log intensity, higher = more binding, comparable within an allelic series) with HOXC9 [2]; 9.08 upbm affinity estimate (log intensity, higher = more binding, comparable within an allelic series) with HOXD13 [4]; 9.4 upbm affinity estimate (log intensity, higher = more binding, comparable within an allelic series) with HOXC9 [3]; 9.3 upbm affinity estimate (log intensity, higher = more binding, comparable within an allelic series) with HOXD13 [5]. Further, the binding signal with HOXD13 [6] is 9.15 upbm affinity estimate (log intensity, higher = more binding, comparable within an allelic series); in the experiment with HOXC9 [7] it was 9.29 upbm affinity estimate (log intensity, higher = more binding, comparable within an allelic series); with HOXB6 [12] it was 8.7 upbm affinity estimate (log intensity, higher = more binding, comparable within an allelic series).
Take CCTGCCGC: the binding signal in the experiment with HOXC9 [1] is 9.4 upbm affinity estimate (log intensity, higher = more binding, comparable within an allelic series); with HOXA2 [13], 6.91 upbm affinity estimate (log intensity, higher = more binding, comparable within an allelic series); in the experiment with HOXC9 [2] it was 9.49 upbm affinity estimate (log intensity, higher = more binding, comparable within an allelic series); in the experiment with HOXC9 [3] it was 9.31 upbm affinity estimate (log intensity, higher = more binding, comparable within an allelic series); with HOXA2 [14], 9.96 upbm affinity estimate (log intensity, higher = more binding, comparable within an allelic series); with HOXC9 [7], 9.67 upbm affinity estimate (log intensity, higher = more binding, comparable within an allelic series). For the same sequence, the binding signal with HOXA2 [15] is 10.4 upbm affinity estimate (log intensity, higher = more binding, comparable within an allelic series); in the experiment with HOXA2 [16], 7.06 upbm affinity estimate (log intensity, higher = more binding, comparable within an allelic series).
Regarding AGGGGCTC, the binding signal in the experiment with HOXC9 [1] was 9.39 upbm affinity estimate (log intensity, higher = more binding, comparable within an allelic series); with HOXC9 [2], 9.62 upbm affinity estimate (log intensity, higher = more binding, comparable within an allelic series); with HOXD13 [4], 9.61 upbm affinity estimate (log intensity, higher = more binding, comparable within an allelic series); with HOXC9 [3], 9.46 upbm affinity estimate (log intensity, higher = more binding, comparable within an allelic series); with HOXD13 [5], 9.68 upbm affinity estimate (log intensity, higher = more binding, comparable within an allelic series); in the experiment with HOXD13 [6], 9.7 upbm affinity estimate (log intensity, higher = more binding, comparable within an allelic series). Also, in the experiment with HOXC9 [7], the binding signal was 9.6 upbm affinity estimate (log intensity, higher = more binding, comparable within an allelic series).
In the case of AGTAATAA, the binding signal was 12.3 upbm affinity estimate (log intensity, higher = more binding, comparable within an allelic series) with HOXC9 [1]; 12.3 upbm affinity estimate (log intensity, higher = more binding, comparable within an allelic series) with HOXC9 [2]; 11.4 upbm affinity estimate (log intensity, higher = more binding, comparable within an allelic series) in the experiment with MSX2 [8]; 12.3 upbm affinity estimate (log intensity, higher = more binding, comparable within an allelic series) with HOXC9 [3]; 12.5 upbm affinity estimate (log intensity, higher = more binding, comparable within an allelic series) in the experiment with MSX2 [9]; 10.9 upbm affinity estimate (log intensity, higher = more binding, comparable within an allelic series) in the experiment with HOXC9 [7]. In addition, the binding signal with MSX2 [10] is 12.3 upbm affinity estimate (log intensity, higher = more binding, comparable within an allelic series).
With CCTACTCG, the binding signal is 9.67 upbm affinity estimate (log intensity, higher = more binding, comparable within an allelic series) with HOXC9 [1]; 9.65 upbm affinity estimate (log intensity, higher = more binding, comparable within an allelic series) in the experiment with HOXC9 [2]; 8.18 upbm affinity estimate (log intensity, higher = more binding, comparable within an allelic series) in the experiment with PITX2; 9.59 upbm affinity estimate (log intensity, higher = more binding, comparable within an allelic series) in the experiment with HOXC9 [3]; 9.71 upbm affinity estimate (log intensity, higher = more binding, comparable within an allelic series) with HOXC9 [7].
Regarding ATTTGTTC, the binding signal with HOXC9 [1] was 11 upbm affinity estimate (log intensity, higher = more binding, comparable within an allelic series); with HOXA2 [13] it was 9.37 upbm affinity estimate (log intensity, higher = more binding, comparable within an allelic series); with HOXC9 [2], 10.9 upbm affinity estimate (log intensity, higher = more binding, comparable within an allelic series); in the experiment with HOXC9 [3], 11 upbm affinity estimate (log intensity, higher = more binding, comparable within an allelic series); in the experiment with HOXA2 [15], 10.8 upbm affinity estimate (log intensity, higher = more binding, comparable within an allelic series); with HOXA2 [16], 9.22 upbm affinity estimate (log intensity, higher = more binding, comparable within an allelic series).
